The Kd is a measure of binding affinity in units of concentration. High values mean lower affinity, low ones higher affinity.

Test [1] concerns CAMK1G.
Test [2] relates to CAMK2D.
In test [3] the test system is T1, CDC2L1.
T1 construct: gene CDK11B

Test [4] has as its system CDK9.
Test [5] has as its system CDK2.
Test [6] deals with T2, CDC2L5.
T2 construct: gene CDK13

For test [7], the system named is CDK8.
The subject of test [8] is CAMK2A.
The test system of test [9] is CAMKK1.
The test system of test [10] is CDK4.

SMILES strings stand for the structures.
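Note: kd values determined as follow-up on hits from a single-replicate KINOMEscan panel screen.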

On to `Cc1cccc(-c2nc(C)cc(Nc3ccncc3)n2)n1` [GSK257997], for which the Kd in [1], in test [2], in [3] and in test [4] was > 10 µM throughout.
On to `O=C(Nc1n[nH]c2nc(-c3nccs3)c(Br)cc12)C1CC1` [SB-742251], for which, in test [5], the affinity, expressed as Kd, was 0.35 µM.
For the compound `CCCc1ccc(S(=O)(=O)NC2CCN(c3ccnc(Nc4ccc(F)cc4)n3)C2)cc1` (centres unmarked) [GSK1379715], the Kd in test [6] is > 10 µM.
On the same count and under the same terms, the figure for `CCn1c(-c2ccccn2)nc2cnccc21` [SB-736398] is > 10 µM.
As to `O=C(Nc1n[nH]c2cc(-c3cccc(F)c3F)ccc12)C1CC1` [SB-733894], the Kd in [1] and in test [7] was > 10 µM each time.
On to `Cc1c(Cn2ccn3c(=O)cc(N4CCOCC4)nc23)cccc1C(F)(F)F` [GSK2289044], for which the Kd in test [8] was > 10 µM.
For `CC(C)(C)c1ccc(C(=O)Nc2cn3cc(Cl)ccc3n2)cc1`, in [9], the Kd is > 10 µM.
Take `CN1C(=O)C(Nc2ccc(Cl)c(C(=O)O)c2)=C(c2ccc(Cl)cc2)C1=O` [SB-404290]: the Kd in test [1] was > 10 µM.
Take `O=C(Nc1n[nH]c2nc(-c3nccs3)c(Br)cc12)C1CCCC1` [SB-742609]: the Kd in test [3] was > 10 µM; in test [5], 0.28 µM; in test [10], 4.2 µM; in [4], 2.5 µM.
For `Cc1cc(-c2ccc3c(c2)CC[C@@H](N[C@@H](C)c2ccccc2)C3)cnc1N.Cl` [GW412617], the Kd in [1] and in test [2] was > 10 µM each time.
Turning to `CS(=O)(=O)c1ccc(-c2nc3n(c2-c2ccncc2)CCC3)cc1` [SKF-105942], the Kd in test [3] and in test [4] was > 10 µM each time.

These data come from article PMC5540273 (PLoS ONE, 2017).
